Measured values as given in ChEMBL document CHEMBL4513216, “Probing the Open Global Health Chemical Diversity Library for Multistage-Active Starting Points for Next-Generation Antimalarials” (ACS Infect Dis, 2020).
Among all 69,000 compounds or so, about 8,600 (12%) showed an effect of 50% or more. What follows is part of a selection rich in strong results, with near analogues and random picks from the rest.

The molecules below were run on Plasmodium berghei (assay: Screen against P. berghei liver stage (PbLuc), transformed with Luciferase, at 10uM). Conditions: tested at 10 uM.
Assay type: functional, HepG2

In order of falling INHIBITION:
1. CCC(CNC(=O)NC1CCN(C)CC1)Oc1ccccc1Cl (stereo not given)  89.6%
2. CC1(C)CNC(=O)c2nc(CCCN3CCCC3)[nH]c2C1  83.2%
3. CC(C)[C@H](C)NC1CCN(c2ccc(-c3cscn3)cc2)CC1  81.4%
4. Cc1cccc(CN2CCc3c(COCC(=O)N(C)C)nn(C)c3C2)n1  76.2%
5. CN(C)C(=O)CN1CCCN(CC2CCOc3ccccc3C2)CC1 (stereo not given)  75.2%
6. COCCC(=O)NCC1COc2cc(OC)ccc2C1 (stereo not given)  72.7%
7. CCNc1c(NC(=O)NCCOC)c(=O)oc2ccccc12  69.9%
8. CC(NC(=O)N1CCCN(CC(F)F)CC1)c1ccco1 (stereo not given)  62.3%
9. Cc1ccc(C(C)NC(=O)N2CCCN(CC(F)F)CC2)s1 (stereo not given)  60.9%
10. CCCc1nc(N(C)Cc2cnc(NC)nc2)c2cnn(C)c2n1  58.7%
11. CS(=O)(=O)N1CCOCC2(CCN(Cc3ccc[nH]3)CC2)C1  57.1%
12. COCCN1C[C@@H]2CN(c3cc(OC)ncn3)CCC[C@]2(C(=O)O)C1  57.1%
13. CC1(C(=O)N2CCOCC2)CN(C2CCCCC2)CCO1 (stereo not given)  56.8%
14. CC1(C)CNC(=O)c2nc(CCN3CCC(O)CC3)[nH]c2C1  53.3%
15. COc1ccc(OC)c(C2CCN(C(=O)C3CCN(C(C)C)CC3)C2)c1 (stereo not given)  53.3%
16. CCc1nc(C)c(C(=O)NCC2COc3cc(OC)ccc3C2)o1 (stereo not given)  53.2%
17. CCCc1nc(N(C)CCN2CCCCCC2)c2cnn(C)c2n1  53%
18. Cc1n[nH]c(C)c1CCC(=O)NCC1COc2ccccc2C1 (stereo not given)  52.6%
19. CCNC(=O)c1ccnc(NCC2COc3cc(OC)ccc3C2)c1 (stereo not given)  51.6%
20. COc1ccc(CCN2C(=O)O[C@@H]3CN(C)C[C@@H]32)cc1  51.2%
21. COc1cc(NC(=O)NCc2nccn2C)ccc1Br  50.8%
22. COc1ccc(OC)c(C2CCN(C(=O)C3CCOCC3)C2)c1 (stereo not given)  50.1%
23. Cc1n[nH]c(C)c1CCC(=O)NCC1CCOc2ccccc2C1 (stereo not given)  49.9%
24. COc1ccc(CCN2C(=O)O[C@@H]3CN(C4CCSCC4)C[C@@H]32)cc1  47.6%
25. CCN1C[C@@H]2CN(c3cc(OC)ncn3)CCC[C@]2(C(=O)O)C1  47.5%
26. CC(C)CC(C)NC1CCN(c2ccc(-c3cscn3)cc2)CC1 (stereo not given)  45.2%
27. Cc1cccc(CN2CCc3c(CNC(=O)CC#N)nn(C)c3C2)n1  44.2%
28. O=C(CCc1cc2n(n1)CCCN(C(=O)c1ccncc1)C2)NC1CC1  43.2%
29. CCCc1nc(N(C)CCc2noc(C(C)C)n2)c2cnn(C)c2n1  42.3%
30. COc1ccc(OC)c(C2CCN(C(=O)C3CCS(=O)(=O)CC3)C2)c1 (stereo not given)  40.5%
31. Cc1nccn1C1CCCN(C(=O)COC2CCCC2)C1 (stereo not given)  39.735%
32. Cc1nc(C)c(C(=O)N2CCc3nc4c(C)csc4c(=O)n3CC2)s1  39.7%
33. Cc1ccc(C(=O)N2CCN3C[C@H](Oc4cccnc4)C[C@H]3C2)cn1  39.3%
34. c1csc(CN2CCCN(c3ncnc4[nH]ccc34)CC2)c1  38.4%
35. Cc1cc(NC(=O)NCc2nccn2C)ccc1OC(C)C  37.1%
36. COCC(=O)NCc1cc(=O)n2c(n1)CN(Cc1ccoc1)CCC2  36.9%
37. COc1ccc2c(c1)OCC(CNC(=O)CCc1c(C)n[nH]c1C)C2 (stereo not given)  35%
38. O=C(O)c1ccccc1-c1ccc(CN2CCC(CO)C2)cn1 (stereo not given)  33.2%
39. CN1CCC(N(CCc2ccccc2)C(=O)c2cc[nH]c2)CC1  32.8%
40. CN1CCOC(C)(C(=O)N2CCN(C3CCCC3)CC2)C1 (stereo not given)  32.8%
41. CCCc1nc(N2CCCN(c3ncccn3)CC2)c2cnn(C)c2n1  30.9%
42. CCC[C@H]1CN(C(=O)c2cc(-c3cccs3)n(C)n2)C[C@@H]1N  29.7%
43. CN1[C@H](CN2CCCC2)C[C@@H]2CN(C(=O)c3ccsc3)CC[C@@H]21  28.4%
44. COc1ccc(OC)c(C2CCN(C3CCN(C(C)=O)CC3)C2)c1 (stereo not given)  27.7%
45. COc1cc(N2CCC[C@]3(C(=O)O)CN(C(C)C)C[C@@H]3C2)ncn1  26.5%
46. O=S(=O)(Cc1c(F)cccc1Cl)Cc1nnnn1C1CC1  25.8%
47. COc1ccc(OC)c(C2CCN(C(=O)C3CCC(O)CC3)C2)c1 (stereo not given)  25.5%
48. CNc1ncc(CN(C)c2nc(C3CCCC3)nc3c2cnn3C)cn1  24.7%
49. CC1(C)CNC(=O)c2nc(CCN3CCCCC3CO)[nH]c2C1 (stereo not given)  24.4%
50. O=C(c1ccc(S(=O)(=O)N2CCSCC2)cc1)N1CCCCCC1  24.2%
51. CN(C)S(=O)(=O)N1CCCC(C)(c2ncc(C(N)=O)s2)C1 (stereo not given)  23.9%
52. O=C(NCC1CC1)Nc1ccc(OCC(F)(F)F)nc1  23.73%
53. c1cc(-c2nc(CN3CCc4c(ncn4C4CC4)C3)cs2)cs1  22.6%
54. Cc1ccnc(C2(C)CCCN2S(=O)(=O)c2cccnc2)n1 (stereo not given)  21.2%
55. O=C(COc1ccccc1Cl)N1CCCC(n2ccnc2)C1 (stereo not given)  19.5%
56. NCC(CO)Cc1ccc(OC(F)(F)F)cc1 (stereo not given)  19%
57. CN1CCOCC2(CCN(Cc3ccc[nH]3)CC2)C1  18.7%
58. Cn1ccnc1CNC(=O)Nc1ccc(OC2CCC2)c(F)c1  18%
59. Cc1csc2nc3n(c(=O)c12)CCN(Cc1c[nH]cn1)CC3  17.1%
60. CN1CC(C(=O)NCCOc2ccc3c(c2)OCO3)CC1=O (stereo not given)  16.9%
61. CN1CCC(NC(=O)NCCNc2ccccn2)CC1  16.1%
62. O=C(CN1CCN(CC2CCOc3ccccc3C2)CC1)N1CCCC1 (stereo not given)  16.1%
63. CN1CCC(c2cccc(-c3ccc(C(=O)O)cc3)n2)CC1  15.5%
64. Cc1[nH]nc(CCC(=O)NCC2COc3ccccc3C2)c1C (stereo not given)  13.7%
65. CN(C)C(=O)COCc1nn(C)c2c1CCN(Cc1ccco1)C2  13.3%
66. COc1ccc2c(c1)OCC(CNC(=O)c1cnc(O)cn1)C2 (stereo not given)  12.9%
67. CC(C)c1nn(C)cc1CNCc1cccc(N(C)C)c1  12.4%
68. Cc1nccn1CCC1CCN(C2CCC3(CCNCC3)CC2)CC1  12.1%
69. CC(=O)N1CCCN(C(=O)NC(C)c2ccc(C)o2)CC1 (stereo not given)  11.3%
70. Cc1cccc(-n2c(C)cc(C(=O)NS(C)(=O)=O)c2C)c1  9.14%
71. CC1(C)CNC(=O)c2nc(CCN3CCC(C(N)=O)CC3)[nH]c2C1  8.38%
72. C/C(Cl)=C/CNC(=O)C1CCC2(CC1)CN(C)C(=O)c1ccccc1O2 (stereo not given)  7.96%
73. CC1(C(=O)N2CCOCC2)CN(CC2CCOCC2)CCO1 (stereo not given)  7.25%
74. CC(NC(=O)N1CCCN(Cc2cccs2)CC1)c1cccnc1 (stereo not given)  6.92%
75. COc1ccc2c(c1)OCC(CNC(=O)c1ccc3[nH]nnc3c1)C2 (stereo not given)  4.52%
76. CCOc1ccc(Cl)c(C(=O)N2CCN(CC(C)(C)O)CC2)n1  4.52%
77. COc1ccc2c(c1)OCC(CNC(=O)c1ccncc1)C2 (stereo not given)  4.2%
78. O=C1[C@H]2CN(Cc3ccc(F)cc3)C[C@H]2CN1CCN1CCCC1  3.81%
79. CN(CC(=O)Nc1cc(C(C)(C)C)n[nH]1)S(C)(=O)=O  3.63%
80. CN(C)C(=O)c1cc2ncc(C(=O)NC3CC3)cc2n1C  2.59%
81. Cc1nc(C(C)C)sc1C(=O)N1CCC(N2CCSCC2)CC1  1.86%
82. CCN(c1ccc(C(=O)NCCCN2CCOCC2)cc1)S(=O)(=O)CC  -0.79%
83. Cc1cc(NC(=O)CN2CCN(c3nc(C)cs3)C(C)C2)on1 (stereo not given)  -1.12%
84. Cn1ccc(C(=O)NCc2ccc(CN3CCCC3)cc2)cc1=O  -2.19%
85. COc1ccc2c(c1)OCC(CNC(=O)c1cc[nH]c1C)C2 (stereo not given)  -3.83%
86. COc1ccc(CCN2C(=O)O[C@@H]3CN(C4CCOCC4)C[C@@H]32)cc1  -5.12%
87. CCC(C)NS(=O)(=O)c1ccc(C=Cc2onc(C)c2NC(C)=O)cc1 (stereo not given)  -9.55%
88. CN1CCC(NC(=O)Nc2cnn(-c3ccccc3Cl)c2)CC1  -10.1%
89. CC1(C)CNC(=O)c2nc(CCN3CCOCC3)[nH]c2C1  -13%
90. Nc1nc(N)c2c(n1)OC1(CCN(C(=O)CC3CCNCC3)CC1)C2  -13.13%
91. CC(CNC(=O)N1CCN(CC(F)F)CC1)Cc1cccs1 (stereo not given)  -13.2%
92. CN(C)CCN(C)c1nc(CCc2ccccc2)nc2c1cnn2C  -13.4%
93. CCCNc1c(NC(=O)NCCCOC)c(=O)oc2ccccc12  -13.6%
94. Cc1cnn(CC2CCCN2C(=O)c2ccc(OCC3CC3)nc2)c1 (stereo not given)  -15%
95. c1c[nH]c(CN2CCC3(CC2)COCCN(CCN2CCCC2)C3)c1  -15.3%
96. CC(C)NC(=O)CN1CCN(CC2CCOc3ccccc3C2)CC1 (stereo not given)  -19.8%
97. COc1ccc(OC)c(C2CCN(C(=O)CCc3n[nH]c(N)n3)C2)c1 (stereo not given)  -24%
98. O=C(COC1CCCC1)NCCCn1nc2ccccn2c1=O  -24.6%
99. CCCNc1c(NC(=O)NCCOC)c(=O)oc2ccccc12  -24.7%
100. CCc1cnc(C(C)NC(=O)N2CCCN(CC(F)F)CC2)s1 (stereo not given)  -37.8%
101. COc1ccc2c(c1)OCC(CNC(=O)c1cnc(NC(C)C)nc1)C2 (stereo not given)  -42.8%
102. CC(C)n1cnc2c1C(C(=O)N1CCOCC1)N(CC1CC1)CC2 (stereo not given)  -49.1%
103. CC(CNCc1ccncc1)Oc1ccccn1 (stereo not given)  -52.1%
104. CC(C)n1[nH]c(=O)c2c1NC(=O)CC2c1cccc2cccnc12 (stereo not given)  -62.3%
105. CN1CCCC(c2nc3c([nH]2)CC(C)(C)CNC3=O)C1 (stereo not given)  -67.3%
